Rows were chosen to be rich in hits. Some 4.7% of all compounds tested hit in one or more screens of this group.
D1 antagonist – Antagonist of Human D 1 Dopamine Receptor: qHTS; D(1A) dopamine receptor (Homo sapiens), P21728; HEK293 TREx D1 cells, calcium flux, dopamine EC80; active compounds read low; activity change, negative = inhibition, % at 10 µM; AID 504652, 2011; 3.2% of 360,000 active; in the data active = activity change below about -30%
Target sequence (P21728 whole entry, looked up): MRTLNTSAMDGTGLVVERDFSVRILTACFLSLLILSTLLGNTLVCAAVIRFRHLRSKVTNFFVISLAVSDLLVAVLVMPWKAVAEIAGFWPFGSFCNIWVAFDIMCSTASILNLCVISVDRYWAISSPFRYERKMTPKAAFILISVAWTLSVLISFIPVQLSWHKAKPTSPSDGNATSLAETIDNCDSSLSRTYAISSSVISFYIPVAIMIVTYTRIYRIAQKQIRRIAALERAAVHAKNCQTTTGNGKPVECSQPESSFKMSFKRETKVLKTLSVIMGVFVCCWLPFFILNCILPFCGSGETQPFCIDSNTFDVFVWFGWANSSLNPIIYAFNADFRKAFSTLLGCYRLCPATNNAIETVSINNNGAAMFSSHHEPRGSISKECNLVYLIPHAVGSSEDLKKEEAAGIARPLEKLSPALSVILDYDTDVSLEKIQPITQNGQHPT
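Using tetracycline-induced force-coupled D1 Hek293 cells and a calcium dye, signals were followed for 180 s after compound, then for 180 s after EC80 dopamine, to detect inhibitors.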
D1 potentiator – Potentiators of Human D1 Dopamine Receptor: qHTS; 0.036% of 360,000 active; D(1A) dopamine receptor (Homo sapiens), P21728; HEK293 TREx D1 cells, calcium flux, dopamine EC20 potentiation; potentiation, % at 10 µM; in the data active = potentiation above about 30%
D1 agonist – Allosteric Agonists of the Human D1 Dopamine Receptor: qHTS; HEK293 T-REx D1 cells, calcium flux, agonist mode; activation, % at 2 µM; 1% of 360,000 active; AID 504660, 2011
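Agonism was scored from calcium flux recorded over 180 s (1 read/s) after pintool compound addition, following a 10-cycle baseline. Cells were inducible force-coupled HEK293 TREx D1, plated overnight at 30 C and loaded with no-wash calcium dye.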
TRHR PAM – qHTS for Small Molecule Agonists and Allosteric Enhancers of Human TRH Receptor: Primary Screen for Enhancers; enhancement, % at 2 µM; 0.66% of 360,000 active; TRHR cells, fluo-8 calcium fluorescence, EC20 TRH enhancement; in the data active = enhancement above about 30%
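Enhancer read-out: after compound pinning and an initial kinetic agonist-mode read, an EC20 of TRH (10 nM final) was injected and fluo-8 calcium signal (Ex 480/Em 530) followed at 1 s/cycle for 100 cycles in TRHR-expressing cells.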
TRHR agonist – qHTS for Small Molecule Agonists and Allosteric Enhancers of Human TRH Receptor: Primary Screen for Agonists; TRHR cells, calcium flux fluo-8, FDSS agonist mode; activation, % at 2 µM; 0.18% of 360,000 active; AID 493084, 2011
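Read-out: compound-evoked intracellular calcium rise in TRHR cells, fluo-8 dye, kinetic FDSS fluorescence at 1 s/cycle following a 10-cycle baseline. Cells cultured overnight before dye loading (30 min–1.5 h, RT).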
Large screens that a line does not name were inactive; ! = not confirmed by another sample. Rule as the data show it, unless noted: active = activation above about 30%; inactive = the rest.

CC(C)(C)C(=O)/C=c1\[nH]c(=O)/c(=C\c2ccc(C#N)cc2)s1	D1 antagonist -47
CNC(=O)c1ccc(NC(=O)COc2ccc(-c3nn(C)c(=O)c4ccccc34)cc2)cc1	none
COc1ccc(Cn2c(=O)c3cccnc3n(Cc3ccc([N+](=O)[O-])cc3)c2=O)cc1	none
Nc1c(C(O)(C(F)(F)F)C(F)(F)F)cc(C(O)(C(F)(F)F)C(F)(F)F)c2ccccc12	D1 agonist 40
COc1ccc(S(=O)(=O)c2c(Nc3ccc(F)cc3)sc(C(=O)c3ccc4c(c3)OCO4)c2N)cc1	D1 agonist 43
COc1ccc([N+](=O)[O-])cc1NC(=O)CS(=O)(=O)c1ccc(C)cc1	none
Cc1onc(-c2ccccc2)c1C(=O)Nc1nc(-c2cc(F)ccc2F)cs1	none
COc1ccc(N2CCN(C(=O)c3cnc(SC)nc3C)CC2)cc1	D1 antagonist -63
O=C(NC1CCN(Cc2ccc(Cl)cc2Cl)CC1)c1ccccc1	D1 antagonist -76
CSc1ccccc1N1CCN(C(=O)Nc2ccc3c(c2)NC(=O)CO3)CC1	D1 antagonist -49
COc1ccc(S(=O)(=O)N(C)c2ccc(C(=O)Nc3cccnc3)cc2)cc1OC	none
COc1ccc2oc(C(=O)N3CCN(C(=O)c4ccco4)CC3)c(C)c2c1	D1 antagonist -35.6
O=C(N/N=C/c1ccc(O)cc1O)c1ccncc1	none
COC(=O)c1ccc(S(=O)(=O)N(Cc2ccccc2)Cc2ccccc2)n1C	D1 antagonist -40.4
Cc1cc(C)c(S(=O)(=O)c2ccc(C(C)(C)C)cc2)c(Cl)n1	D1 agonist 34.0
Cc1cc2[nH]c(=O)c(=O)[nH]c2cc1S(=O)(=O)N1CCN(c2cccc(C(F)(F)F)c2)CC1	D1 antagonist -62.2!
Cc1csc(SC(C)C(=O)Nc2ccc(S(=O)(=O)N3CCCC3)cc2)n1 (stereo unspecified)	D1 antagonist -40.2
COc1ccc(OC)c(NC(=O)Nc2ccc(Cl)cc2)c1	D1 antagonist -43
CCCCOc1c(Cl)cc(C(=O)N(Cc2ccc(C)o2)C2CCS(=O)(=O)C2)cc1Cl (stereo unspecified)	none
CCc1ccc(C(=O)c2cn(CC(=O)Nc3ccc(F)cc3)c3cc4c(cc3c2=O)OCO4)cc1	none
CCNC(=S)NNC(=O)c1cc(-c2cc(C)ccc2C)nc2ccccc12	D1 antagonist -31
CCN(CC)S(=O)(=O)c1cccc(C(=O)N[C@H](C(=O)Nc2nc3ccc(F)cc3s2)C(C)C)c1	none
CN(CC(=O)Nc1cc(S(=O)(=O)N2CCCCCC2)ccc1Cl)Cc1ccc2c(c1)OCO2	none
Cc1nn(C)c2c1c(C(F)(F)F)cc(=O)n2CC(=O)N1CCN(c2ccccc2F)CC1	none
COc1cc(OC)cc(C(=O)Nc2ccc(-c3nc4cc(C(C)C)ccc4o3)cc2)c1	none
C=CCn1cc(CN2CCC(C(=O)Nc3cccc(-c4cccc(F)c4)c3)CC2)c(C)n1	D1 antagonist -39
COC(=O)c1ccccc1NC(=O)c1nc(S(=O)(=O)Cc2ccccc2F)ncc1Cl	none
O=C(Nc1ccc(N2CCOCC2)cc1N1CCOCC1)c1ccc(Cl)cc1	none
Cc1ccc(NC(=O)OC(C)CNC(=O)Oc2cccc(C)c2)cc1 (stereo unspecified)	D1 antagonist -32.2
COc1ccc(-c2cc(C(=O)N3CCN(c4ccccc4)CC3)c3ccccc3n2)cc1	D1 antagonist -37
O=S(=O)(c1ccc(F)cc1)N1CCN(Cc2nnc(-c3ccccc3)o2)CC1	none
Cc1cc(C(C)(C)C)ccc1OCCCCN1CCCC1	none
CCc1ccc(NC(=O)C(Cc2ccccc2)NS(=O)(=O)c2ccc3c(c2)c(=O)n(C)c(=O)n3C)cc1 (stereo unspecified)	none
CC12CCC(C(=O)N(c3ccccc3Cl)C1=O)C2(C)C (stereo unspecified)	TRHR PAM 34
COc1cccc(CNC(=O)c2c3c(nc4ccccc24)C(=O)N(C2CCCCC2)C3)c1	none
CCc1ccc(NC(=O)CSc2nc3c(sc4ccccc43)c(=O)n2CCCOC(C)C)cc1	D1 antagonist -35
S=C(Nc1ccccc1)Nc1ccc(Cl)cc1Cl	none
COc1ccc(S(=O)(=O)N2CCN(C(=O)Nc3ccccc3OC)CC2)cc1	D1 antagonist -37
O=C1/C(=C/c2ccco2)Oc2c1ccc(O)c2CN1CCCCC1	none
CCCNS(=O)(=O)c1ccc(NC(=O)Cc2cccs2)cc1	D1 antagonist -33
CCOc1cc(CNCCc2ccc(S(N)(=O)=O)cc2)cc(Cl)c1OCc1ccccc1	D1 agonist 34
O=C(CSc1nc(=O)n(Cc2ccco2)c2c1CCC2)Nc1ccccc1C(F)(F)F	none (no result: D1 antagonist)
CC(C)c1ccc(N(C(=O)c2snc(C(N)=O)c2N)C(C(=O)NCC2CCCO2)c2ccc(N(C)C)cc2)cc1 (stereo unspecified)	D1 agonist 57
COc1ccc(C)cc1NC1(c2ccccc2)C(=O)c2ccccc2C1=O	none
COc1ccc(C(=O)n2nc(-c3ccco3)nc2N)cc1OC	none
Cc1ccc(/C=c2\sc3nc(-c4ccccc4Br)nn3c2=O)o1	none
Cc1ccsc1C(=O)NCC(=O)OCc1ccccc1	D1 antagonist -30.2
CN1C(=O)CC(c2ccccc2)CC1=O	none
Cc1oc2cc(O)ccc2c(=O)c1Oc1ccc(F)cc1	none
CCOC(=O)N1CCC(NC(=O)c2cnn3c2NC(c2ccco2)CC3C(F)(F)F)CC1 (stereo unspecified)	TRHR PAM 32.2
COc1cccc2cc(C(=O)Nc3ccc(CC(=O)O)cc3)c(=O)oc12	none
O=[N+]([O-])c1cc(C(F)(F)F)ccc1Oc1cccnc1[N+](=O)[O-]	D1 antagonist -81.4
CCN(CC)S(=O)(=O)c1ccc(C(=O)NNC(=O)c2cccs2)cc1	D1 antagonist -42.3
N#C/C(=C/c1ccc(Cl)cc1)c1nc(-c2ccc(Br)cc2)cs1	none
CN1C2CCC1CC(NC(=O)c1ccc(Cl)cc1)C2 (stereo unspecified)	D1 antagonist -32
COc1cccc(NC(=O)N2CCC(CN3CCOCC3)CC2)c1	none
COc1ccccc1NC(=O)CCn1c(=S)oc2ccccc21	none
Cc1ccc(C(=O)NCCCNC(=O)c2ccccn2)cc1	none
COc1cccc(Cn2cc(N)cn2)c1	TRHR PAM 32
COc1c(Cl)cc(Cl)cc1/C=C(\C#N)c1nc2ccccc2[nH]1	D1 antagonist -61
Cc1ccc(S(=O)(=O)NNC(=O)c2ccccc2-n2cccc2)cc1	none
COc1ccc(C(=O)NC(=S)N2CCN(c3ccccc3OC)CC2)cc1	none (no result: D1 potentiator)

Screens from PubChem.
